Inconclusive results are not listed. Activity calls are given as the source filed them. The call rests on the fitted dose curve; in most records, active means well fitted curve in the direction sought with a large enough effect; inconclusive means small, poorly fitted or top-dose-only effect, or another doubt; inactive means no such curve, though single readings can be large; an effect the other way counts as inactive or inconclusive.
What was measured:
[1] = Quantitative High-Throughput drug screen in 47 multiple myeloma cell lines against the NCATS MIPE library collection: ARD_JJKsccE7 cell viability assay (AID 1918929)
How it was run: (§1)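 Luminescent ATP measurement with CellTiter-Glo gives viability, scaled between DMSO-only wells (100%) and media-only wells (0%). Cells, 500 per well, faced library compounds for 48 hours at 37C.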

[2] = Quantitative High-Throughput drug screen in 47 multiple myeloma cell lines against the NCATS MIPE library collection: JIM3_ECACC cell viability assay (AID 1918963; further: nearly all actives have a fitted effect of over 35% in size)
How it was run: (§2)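 Viability readout: CellTiter-Glo luminescence following 5 min room-temperature incubation with reagent. Prior exposure: 48 h, 37C, humidified 5% CO2, 500 cells per well.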

[3] = Quantitative High-Throughput drug screen in 47 multiple myeloma cell lines against the NCATS MIPE library collection: H1112_PLB cell viability assay (AID 1918967; further: nearly all actives have a fitted effect of over 30% in size)
How it was run: as §1

[4] = Quantitative High-Throughput drug screen in 47 multiple myeloma cell lines against the NCATS MIPE library collection: Karpas25_ECACC cell viability assay (AID 1918968; further: nearly all actives have a fitted effect of over 35% in size)
How it was run: as §1

[5] = Quantitative High-Throughput drug screen in 47 multiple myeloma cell lines against the NCATS MIPE library collection: KMS12BM_JCRB cell viability assay (AID 1918971); further: nearly all actives have a fitted effect of over 35% in size
How it was run: (§3)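 We plated 500 myeloma cells per well, pinned in MIPE 4.0 compounds, and incubated for 48 hours at 37C. ATP was then quantified with CellTiter-Glo, with DMSO and media-only wells defining 100% and 0%.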

[6] = Quantitative High-Throughput drug screen in 47 multiple myeloma cell lines against the NCATS MIPE library collection: KMS12PE_JCRB cell viability assay (AID 1918972); further: nearly all actives have a fitted effect of over 30% in size
How it was run: (§4)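 Approved and investigational drugs from MIPE 4.0 were added by pin tool to 500 cells per well. After 48 hours at 37C, ATP-based CellTiter-Glo luminescence indicated remaining viability.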

[7] = Quantitative High-Throughput drug screen in 47 multiple myeloma cell lines against the NCATS MIPE library collection: KMS26_JCRB cell viability assay (AID 1918975); further: nearly all actives have a fitted effect of over 45% in size
How it was run: as §3

[8] = Quantitative High-Throughput drug screen in 47 multiple myeloma cell lines against the NCATS MIPE library collection: MOLP8_DSMZ cell viability assay (AID 1918977); further: nearly all actives have a fitted effect of over 45% in size
How it was run: (§5)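 MIPE 4.0 approved/investigational drugs; 500 cells/well; 48 h 37 °C humidified 5% CO2; CTG luminescence readout; DMSO = 100%, media = 0% viability.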

[9] = Quantitative High-Throughput drug screen in 47 multiple myeloma cell lines against the NCATS MIPE library collection: Karpas620_DSMZ cell viability assay (AID 1918959); further: nearly all actives have a fitted effect of over 30% in size
How it was run: as §2

[10] = Quantitative High-Throughput drug screen in 47 multiple myeloma cell lines against the NCATS MIPE library collection: JIM1_ECACC cell viability assay (AID 1918964)
How it was run: as §1

[11] = Quantitative High-Throughput drug screen in 47 multiple myeloma cell lines against the NCATS MIPE library collection: INA6_PLB cell viability assay (AID 1918965; further: nearly all actives have a fitted effect of over 55% in size)
How it was run: as §4

[12] = Quantitative High-Throughput drug screen in 47 multiple myeloma cell lines against the NCATS MIPE library collection: KMS27_JCRB cell viability assay (AID 1918970); further: nearly all actives have a fitted effect of over 30% in size
How it was run: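 Each line is seeded at 500 cells per well and treated with library compounds for 48 hours under 37 °C, 5% CO2. CellTiter-Glo is then added for 5 min at room temperature before median relative luminescence is recorded.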

[13] = Quantitative High-Throughput drug screen in 47 multiple myeloma cell lines against the NCATS MIPE library collection: NCIH929_DSMZ cell viability assay (AID 1918978); further: nearly all actives have a fitted effect of over 35% in size
How it was run: as §5

[14] = Quantitative High-Throughput drug screen in 47 multiple myeloma cell lines against the NCATS MIPE library collection: KMM1_JCRB cell viability assay (AID 1918960); further: nearly all actives have a fitted effect of over 30% in size
How it was run: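 Here, 48 h treatment with MIPE 4.0 agents at 37 °C preceded an ATP luminescence read. Plating density was 500 cells per well.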

[15] = Quantitative High-Throughput drug screen in 47 multiple myeloma cell lines against the NCATS MIPE library collection: KHM11_PLB cell viability assay (AID 1918962); further: nearly all actives have a fitted effect of over 35% in size
How it was run: as §2

[16] = Quantitative High-Throughput drug screen in 47 multiple myeloma cell lines against the NCATS MIPE library collection: JJN3_DSMZ cell viability assay (AID 1918966; further: nearly all actives have a fitted effect of over 50% in size)
How it was run: as §1

[17] = Quantitative High-Throughput drug screen in 47 multiple myeloma cell lines against the NCATS MIPE library collection: KMS21BM_JCRB cell viability assay (AID 1918974); conditions: ATP luminescence, 48 h; viability: at 45.8 µM (top of the series) unless noted
How it was run: as §1

[18] = Quantitative High-Throughput drug screen in 47 multiple myeloma cell lines against the NCATS MIPE library collection: MMM1_PLB cell viability assay (AID 1918976); further: nearly all actives have a fitted effect of over 35% in size
How it was run: as §5

Measured: Potency
Potency means the concentration at half of the fitted maximal effect.

Fc1ccc([C@@H]2CCNC[C@H]2COc2ccc3c(c2)OCO3)cc1
inactive: [1] | [2] | [4] | [6] | [7]
active: [3] 10.5 µM | [5] 14.8 µM

Clc1ccc(C(c2ccccc2Cl)C(Cl)Cl)cc1 (stereo not given)
inactive: [3]
active: [2] 20.9 µM | [5] 18.7 µM | [7] 18.7 µM | [8] 26.4 µM

O=C1Cc2cc(CCN3CCN(c4nsc5ccccc45)CC3)c(Cl)cc2N1
inactive: [10]
active: [9] 8.33 µM | [2] 23.5 µM | [11] 18.7 µM | [3] 23.5 µM | [4] 18.7 µM | [12] 8.33 µM | [5] 20.9 µM | [13] 23.5 µM

Clc1ccc2c(c1)C(N1CCNCC1)=Nc1ccccc1O2
inactive: [14] | [10] | [6] | [8]
active: [2] 26.4 µM | [4] 14.8 µM | [13] 20.9 µM

CN(C)c1nc(N(C)C)nc(N(C)C)n1
not listed: [8] | [9] | [10] | [11] | [16] | [17] | [18]
inactive: all other assays above

NCCCCCC(=O)O
inactive: [1] | [14] | [10] | [3] | [4] | [5] | [7] | [8] | [13]
active: [16] 0.0187 µM

COc1cc2c(c(OC)c1OC)-c1ccc(OC)c(=O)cc1[C@@H](NC(C)=O)CC2
inactive: [1] | [14] | [2] | [10] | [11] | [4] | [6] | [17] | [13]

Nc1nc2c(ncn2COC(CO)CO)c(=O)[nH]1
active: [1] 4.18 µM | [14] 6.62 µM | [15] 20.9 µM | [2] 2.64 µM | [10] 20.9 µM | [11] 1.32 µM | [16] 20.9 µM | [3] 26.4 µM | [4] 2.64 µM | [12] 10.5 µM | [5] 18.7 µM | [6] 14.8 µM | [7] 20.9 µM | [13] 9.35 µM

CC(C)(Oc1ccc(C2CC2(Cl)Cl)cc1)C(=O)O (stereo not given)
inactive: [1] | [9] | [2] | [3] | [5] | [6] | [18] | [13]

CN(C)C(=O)C(CCN1CCC(O)(c2ccc(Cl)cc2)CC1)(c1ccccc1)c1ccccc1
active: [15] 18.7 µM | [11] 18.7 µM | [16] 18.7 µM | [4] 18.7 µM | [7] 16.6 µM | [13] 23.5 µM
inactive: [1] | [12] | [6]

C[C@](N)(Cc1ccc(O)c(O)c1)C(=O)O
inactive: [1] | [12] | [6]
active: [16] 18.7 µM | [4] 20.9 µM | [17] 20.9 µM | [18] 5.26 µM | [8] 13.2 µM

CN(C)CCCN1c2ccccc2CCc2ccc(Cl)cc21
active: [1] 8.33 µM | [9] 16.6 µM | [14] 11.8 µM | [15] 3.32 µM | [10] 9.35 µM | [3] 0.833 µM | [4] 0.743 µM | [12] 14.8 µM | [5] 18.7 µM | [6] 11.8 µM | [7] 1.66 µM | [13] 0.469 µM

COc1cc2nc(N3CCN(C(=O)C4COc5ccccc5O4)CC3)nc(N)c2cc1OC (stereo not given)
inactive: [8]
active: [14] 5.9 µM | [11] 20.9 µM | [3] 18.7 µM | [4] 20.9 µM | [5] 6.62 µM | [6] 5.9 µM | [13] 23.5 µM

NC12CC3CC(CC(C3)C1)C2
active: [11] 26.4 µM | [4] 0.118 µM | [13] 16.6 µM
inactive: [2] | [16] | [5]

COc1cc2nc(N(C)CCCNC(=O)C3CCCO3)nc(N)c2cc1OC (stereo not given)
inactive: [14] | [15] | [3] | [4] | [6] | [13]

CC(C)NCC(O)COc1ccc(CCOCC2CC2)cc1 (stereo not given)
not listed: [1] | [2] | [5] | [8] | [16] | [17] | [18]
inactive: all other assays above

COc1ccc2[nH]cc(CCNC(C)=O)c2c1
active: [10] 0.0074 µM | [7] 9.35 µM
inactive: [1] | [14] | [3] | [4] | [12] | [5] | [6] | [8] | [13]

CN(C)C(=N)N=C(N)N
inactive: [1] | [14] | [11] | [3] | [4] | [12] | [6] | [7] | [13]

— PubChem BioAssay (NCATS)
